This is part of a sample that, as a whole, favours compounds with a hit. Of some 83,000 tested, about 20% had one in any assay.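 For each line, cells grew in 96-well plates with the test compound present at a single concentration for 48 hours.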 A number with no mark means an inactive call. Active and inactive are the calls of the source. The calls were made as follows: active = growth percent below 10; inactive = the rest.

Eight molecules from PubChem BioAssay (NCI) can be followed below.

Assay in all cases: NCI-60 one-dose screen, 48 h (100 = growth as untreated, 0 = no growth, -100 = all killed)
One assay deals with NCI-H23 lung. The following applies: 10 µM unless noted.
The test system of a further assay is NCI-H226 lung. The following applies: 10 µM unless noted.
The subject of a further assay is NCI-H322M lung. The following applies: 10 µM unless noted.
The subject of the next assay is NCI-H460 lung. The conditions noted are these: 10 µM unless noted.
In another assay the test system is HOP-92 NSCLC. The conditions noted are these: 10 µM.
A further assay deals with NCI-H522 lung. The conditions noted are these: 10 µM.
The subject of a further assay is A549/ATCC NSCLC. The following applies: 10 µM unless noted.
A further assay deals with 786-0 renal. The following applies: 10 µM unless noted.
Another assay has as its system DU-145 prostate. The following applies: 10 µM unless noted.
The next assay has as its system K-562 leukemia. The conditions noted are these: 10 µM unless noted.
The subject of the next assay is MALME-3M melanoma. The following applies: 10 µM unless noted.
Another assay relates to MDA-MB-231 breast. The conditions noted are these: 10 µM unless noted.
The test system of a further assay is RXF 393 renal. The following applies: 10 µM unless noted.
The next assay concerns SF-268 CNS. The following applies: 10 µM unless noted.
A further assay deals with SF-295 CNS. The following applies: 10 µM unless noted.
The next assay has as its system SF-539 CNS. The conditions noted are these: 10 µM unless noted.
The subject of a further assay is UACC-257 melanoma. The following applies: 10 µM unless noted.
In the next assay the test system is M14 melanoma. The conditions noted are these: 10 µM unless noted.

`COc1cc2ncnc(-n3ncc4cc(NC(=O)Nc5ccc(Cl)c(C)c5)ccc43)c2cc1OC`: the growth was 95.5% in the assay on NCI-H23 lung; 85.9% in the assay with NCI-H226 lung; 88.7% in the assay on NCI-H322M lung; 102% in the assay on NCI-H460 lung; 93.7% in the assay on HOP-92 NSCLC; 86.9% in the assay with NCI-H522 lung. Further, the growth is 99.9% with A549/ATCC NSCLC; 77.5% with 786-0 renal; 101% in the assay on DU-145 prostate; 90.5% in the assay with K-562 leukemia; 82.8% with MALME-3M melanoma; 98.9% in the assay with MDA-MB-231 breast. For the same molecule, the growth is 99.4% in the assay on RXF 393 renal; 102% in the assay with SF-268 CNS; 96.9% with SF-295 CNS; 59.7% in the assay on SF-539 CNS; 102% with UACC-257 melanoma; 79.3% in the assay with M14 melanoma.

Regarding `O=C(/C=C1\C(=O)N(Cc2ccc([N+](=O)[O-])cc2)c2ccccc21)c1ccc(OCCN2CCCC2)cc1`, the growth was 69.2% in the assay on NCI-H23 lung; 78.5% with NCI-H226 lung; 66.2% with NCI-H322M lung; 91.4% with NCI-H460 lung; 46.2% in the assay on HOP-92 NSCLC; 38.5% in the assay with NCI-H522 lung. The growth with A549/ATCC NSCLC was 93.4%; in the assay on 786-0 renal, 69.7%; with DU-145 prostate it was 42.9%; with K-562 leukemia, 1.78% (active); with MALME-3M melanoma it was 46.8%; in the assay on MDA-MB-231 breast, 66.5%. Also, the growth with RXF 393 renal is 56.7%; in the assay with SF-268 CNS, 76.9%; with SF-295 CNS, 95.6%; in the assay on SF-539 CNS, 67.6%; in the assay with UACC-257 melanoma, 88.4%; in the assay with M14 melanoma, 70.2%.

As for `CC1(c2ccc(Br)cc2)NC(=O)NC1=O` (configuration not stated), the growth was 105% with NCI-H23 lung; 110% in the assay on NCI-H226 lung; 103% in the assay on NCI-H322M lung; 104% in the assay with NCI-H460 lung; 89.6% in the assay with HOP-92 NSCLC; 102% in the assay on NCI-H522 lung. For the same molecule, the growth with A549/ATCC NSCLC was 93.3%; in the assay with 786-0 renal it was 96%; in the assay with DU-145 prostate it was 111%; in the assay on MALME-3M melanoma, 113%; in the assay with MDA-MB-231 breast, 105%; in the assay on RXF 393 renal, 112%. The growth in the assay on SF-268 CNS is 98.4%; in the assay with SF-295 CNS, 110%; with SF-539 CNS, 100%; in the assay on UACC-257 melanoma, 98.4%; in the assay with M14 melanoma it was 103%.

For the molecule `O=C1Nc2ccccc2/C1=C/c1cn(CC(O)Cn2cc(/C=C3\C(=O)Nc4ccccc43)c3ccccc32)c2ccccc12` (configuration not stated), the growth in the assay with NCI-H23 lung was -67.3% (active); in the assay on NCI-H226 lung, -74.9% (active); in the assay on NCI-H322M lung it was -39.1% (active); with NCI-H460 lung it was -65.1% (active); in the assay on HOP-92 NSCLC, -73.9% (active); with NCI-H522 lung, -17.4% (active). The growth is -11.6% (active) with A549/ATCC NSCLC; -70.9% (active) with 786-0 renal; -90.5% (active) in the assay with DU-145 prostate; -16.7% (active) with K-562 leukemia; -76.1% (active) in the assay on MALME-3M melanoma; -79.9% (active) in the assay on MDA-MB-231 breast. Further, the growth in the assay with RXF 393 renal was -90.8% (active); in the assay with SF-268 CNS, -62% (active); with SF-295 CNS it was -84.7% (active); with SF-539 CNS it was -77.7% (active); in the assay with UACC-257 melanoma, -50.9% (active); in the assay on M14 melanoma, -81.4% (active).

Regarding `O=c1[nH]c(=S)[nH]c(O)c1/C=C1\C=Nc2ccccc21`, the growth is 82.5% with NCI-H23 lung; 90.5% in the assay on NCI-H226 lung; 110% with NCI-H322M lung; 79.5% with NCI-H460 lung; 54.2% in the assay with HOP-92 NSCLC; 91.5% with NCI-H522 lung. In addition, the growth with 786-0 renal is 107%; in the assay on DU-145 prostate, 108%; in the assay on K-562 leukemia it was 99.4%; with MALME-3M melanoma, 99.5%; with MDA-MB-231 breast it was 64.5%; with SF-268 CNS, 70%. The growth in the assay with SF-295 CNS is 43%; in the assay on SF-539 CNS, 94.2%; in the assay on UACC-257 melanoma, 80.5%; in the assay on M14 melanoma, 92.3%.

As to `COC(=O)/C=C/c1cc(O)c2oc(-c3ccc(O)c(O)c3)c(C(=O)OC)c2c1`, the growth is 30.4% in the assay with NCI-H23 lung; 18.2% with NCI-H226 lung; 48.7% in the assay on NCI-H322M lung; 29.1% in the assay on NCI-H460 lung; 56.1% with HOP-92 NSCLC; -0.902% (active) in the assay on NCI-H522 lung. The growth in the assay with A549/ATCC NSCLC was 57.2%; with 786-0 renal, 44.2%; with DU-145 prostate, 17.5%; in the assay with MALME-3M melanoma it was 57.4%; in the assay with MDA-MB-231 breast, 31.1%; in the assay on SF-268 CNS it was 25.2%. Moreover, the growth is -11.3% (active) with SF-295 CNS, 2.83% (active) in the assay on SF-539 CNS, 60.4% with UACC-257 melanoma and 21% in the assay on M14 melanoma.

As to `CC[C@H](Nc1ncnc2nc[nH]c12)c1nc2cccc(NCc3ccc(C(=O)NO)nc3)c2c(=O)n1-c1ccccc1`, the growth is 41.1% in the assay on NCI-H23 lung; 66.7% with NCI-H226 lung; 77.7% in the assay with NCI-H322M lung; 24.6% with NCI-H460 lung; 23.2% in the assay with HOP-92 NSCLC; 22.9% in the assay with NCI-H522 lung. The growth was 68.2% in the assay on A549/ATCC NSCLC; 59.1% in the assay on 786-0 renal; 67% in the assay on DU-145 prostate; 10.5% in the assay on K-562 leukemia; 62.3% with MALME-3M melanoma; 50.6% in the assay with MDA-MB-231 breast. Besides, the growth in the assay on RXF 393 renal was 27.8%; in the assay on SF-268 CNS, 35.9%; in the assay on SF-295 CNS it was 80.9%; in the assay with SF-539 CNS it was 10.9%; in the assay with UACC-257 melanoma, 56.3%; in the assay on M14 melanoma it was 68.5%.

Turning to `CC1=C[C@@H]2c3c(c(O)c(O)c4oc5cc(O)cc(O)c5c(=O)c34)[C@@H](c3cc(O)c(O)c4oc5cc(O)cc(O)c5c(=O)c34)[C@@H]2C(C)(C)C1`, the growth with NCI-H23 lung was -20.3% (active); with NCI-H226 lung, 8.46% (active); in the assay with NCI-H322M lung, 16.9%; with NCI-H460 lung, -28.3% (active); in the assay on HOP-92 NSCLC it was -15% (active); with NCI-H522 lung, -60.8% (active). In addition, the growth in the assay on A549/ATCC NSCLC was 9.43% (active); in the assay on 786-0 renal, -40.3% (active); with DU-145 prostate, 20.7%; in the assay on MALME-3M melanoma, -10.3% (active); in the assay on MDA-MB-231 breast, -38.2% (active); in the assay with SF-268 CNS it was 3.54% (active). Besides, the growth with SF-295 CNS is -26.7% (active); in the assay on SF-539 CNS, -5.82% (active); in the assay on UACC-257 melanoma, 27%; in the assay with M14 melanoma, -47% (active).
